# PubChem BioAssay (NCI)
# This is part of a sample that, as a whole, favours compounds with a hit. Of some 83,000 tested, about 20% had one in any assay.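 Each cell line was grown in a 96-well plate and treated with one concentration of compound for 48 hours. Values below 10 were considered active.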 Unmarked numbers belong to inactive results. Activity calls are given as the source filed them.
# Tests used:
# Experiment in all cases: NCI-60 one-dose screen, 48 h (100 = growth as untreated, 0 = no growth, -100 = all killed)
# SR leukemia = settings: 10 µM unless noted
# RPMI-8226 leukemia = settings: 10 µM unless noted
# OVCAR-8 ovarian = settings: 10 µM unless noted
# OVCAR-5 ovarian = settings: 10 µM unless noted
# OVCAR-4 ovarian = settings: 10 µM unless noted
# SK-OV-3 ovarian = settings: 10 µM unless noted
# IGROV1 ovarian = settings: 10 µM unless noted
# OVCAR-3 ovarian = settings: 10 µM unless noted
# NCI/ADR-RES ovarian = settings: 10 µM unless noted
# T-47D breast = settings: 10 µM unless noted
# BT-549 breast = settings: 10 µM unless noted
# MDA-MB-435 melanoma = settings: 10 µM unless noted
# SW-620 colon = settings: 10 µM unless noted
# MCF7 breast = settings: 10 µM unless noted
# HCT-116 colon = settings: 10 µM unless noted
# HCC-2998 colon = settings: 10 µM
# KM12 colon = settings: 10 µM unless noted
SMILES,growth (SR leukemia),growth (RPMI-8226 leukemia),growth (OVCAR-8 ovarian),growth (OVCAR-5 ovarian),growth (OVCAR-4 ovarian),growth (SK-OV-3 ovarian),growth (IGROV1 ovarian),growth (OVCAR-3 ovarian),growth (NCI/ADR-RES ovarian),growth (T-47D breast),growth (BT-549 breast),growth (MDA-MB-435 melanoma),growth (SW-620 colon),growth (MCF7 breast),growth (HCT-116 colon),growth (HCC-2998 colon),growth (KM12 colon)
COc1cc(Nc2ncc3c(n2)-c2ccc(Cl)cc2C(c2c(F)cccc2OC)=NC3)ccc1C(=O)O,5.63% (active),82.7%,68.3%,82.4%,78.4%,61.6%,63.3%,72.9%,64.2%,79.6%,62.8%,85.9%,54.7%,42.5%,45.3%,87.5%,
COc1ccc(-c2ccc3ncc4c(c3c2)n(-c2ccc(N3CCNCC3)c(C(F)(F)F)c2)c(=O)n4C)cn1,-34.6% (active),-46.3% (active),-62.9% (active),-80.6% (active),-76.9% (active),-83.9% (active),-79.4% (active),-91.1% (active),-70% (active),-66.9% (active),-63.6% (active),-88.3% (active),-78.4% (active),-63% (active),-69.8% (active),-93.2% (active),
CN(c1ncccc1CNc1nc(Nc2ccc3c(c2)CC(=O)N3)ncc1C(F)(F)F)S(C)(=O)=O,-6.03% (active),-7.65% (active),4.96% (active),7.36% (active),-7.63% (active),5.63% (active),7.61% (active),15.1%,56.2%,-2.8% (active),-10.5% (active),-9.58% (active),0.466% (active),2.39% (active),1.07% (active),-13.5% (active),
C#Cc1cccc(Nc2ncnc3cc(OCCOC)c(OCCOC)cc23)c1,51.3%,70.1%,40.4%,48.4%,54.3%,-21.9% (active),8.02% (active),64.2%,56.9%,30.9%,68.6%,74.7%,74.6%,88.3%,54.1%,94.8%,
Cc1ccc(-n2nc(C(C)(C)C)cc2NC(=O)NCc2cc(F)ccc2Oc2ccc3c(cnn3CCO)c2)cc1,7.67% (active),18.1%,23.6%,25.7%,27.5%,18.2%,8.97% (active),54.3%,21.3%,-3.04% (active),21.3%,7.09% (active),25.7%,7.9% (active),6.75% (active),19.9%,8.7% (active)
Nc1cc(C(F)(F)F)c(-c2cc(N3CCOCC3)nc(N3CCOCC3)n2)cn1,-6.66% (active),-6.64% (active),-24.2% (active),-17.3% (active),-11.9% (active),-54.8% (active),-44.6% (active),-9.69% (active),-20.2% (active),-42.9% (active),-2.66% (active),-62.3% (active),0.981% (active),-7.62% (active),-25.4% (active),-52.9% (active),-1.19% (active)
Cc1cc(Nc2cc(N3CCN(C)CC3)nc(Sc3ccc(NC(=O)C4CC4)cc3)n2)n[nH]1,16.7%,44.8%,38.6%,29%,77%,27.6%,30.7%,61.5%,73.8%,33.1%,23.5%,27.6%,19.3%,28.5%,18.3%,33.9%,6.38% (active)
O=C(NC[C@H](O)CO)c1ccncc1Nc1ccc(I)cc1F,57.2%,74.6%,66.9%,7.42% (active),41.4%,33.8%,16.3%,83.7%,58.7%,47.7%,88%,35.2%,17.4%,49.1%,9.79% (active),2.1% (active),16.6%
O=C(O)c1ccc(Nc2ncc3c(n2)-c2ccc(Cl)cc2C(c2c(F)cccc2F)=NC3)cc1,24.2%,47.7%,43%,59.3%,79.6%,59.7%,41.8%,64.5%,55.4%,47.5%,57.1%,70.7%,35.4%,49.3%,43.6%,78.5%,28.3%
CNC(=O)c1nn(C)c2c1C(C)(C)Cc1cnc(Nc3ccc(N4CCN(C)CC4)cc3)nc1-2,-1.85% (active),0.421% (active),8.9% (active),9.13% (active),12.9%,-16.9% (active),2.47% (active),20.7%,9.88% (active),-5.71% (active),5.23% (active),21.1%,11.5%,10.4%,0.153% (active),10.4%,0.555% (active)
C=CC(=O)N1CCC(Oc2cc3c(Nc4ccc(Cl)c(Cl)c4F)ncnc3cc2OC)CC1,-20.2% (active),35%,18.4%,25.3%,39%,-37.4% (active),-44.8% (active),19.4%,-16.8% (active),-4.87% (active),8.14% (active),-34.7% (active),32.8%,26.8%,21.8%,67.1%,30.6%
COc1cc2c(Nc3ccc(Br)cc3F)ncnc2cc1OCC1CCN(C)CC1,-6.08% (active),26.8%,27.6%,34.8%,36.4%,-5.59% (active),-21.9% (active),42.4%,30.3%,-22.9% (active),42.9%,-42.8% (active),31.8%,31.3%,24.3%,19.3%,38.1%
Cc1nc2ccc(-n3ncc(C(=O)c4cc5ccccc5[nH]4)c3N)cc2[nH]1,14.6%,45.2%,41.9%,65.9%,71.1%,49.6%,37.2%,63.2%,66%,34.9%,54%,62.8%,43.7%,44.2%,27.1%,68.8%,17.3%
